BoNT-A LC inh2 – BoNT A light chain protease inhibition; multiplex microsphere protease substrate cleavage, flow cytometry; inhibition, % at 10 µM; 0.17% of 360,000 active; AID 588499; note: plate controls were buffer without enzyme for full effect and enzyme alone for no effect
Bead autofluor – flagged as autofluorescent in microsphere protease counterscreen. AID 624483. fluorescence intensity (no concentration beside the values). 3.1% of 360,000 active. compound autofluorescence counterscreen, microsphere flow cytometry; hits give high values; in the data active = fluorescence intensity above about 16000; inconclusive = no clear call, values can overlap the other calls
Anthrax LF inh2 – anthrax lethal factor protease inhibition. P15917. 0.12% of 360,000 active. multiplex microsphere protease cleavage assay, LF. inhibition, % at 10 µM; note: plate controls were buffer without enzyme for full effect and enzyme alone for no effect
Vc quorum ag – induces V. cholerae light production without autoinducers; V. cholerae BH1578 lux reporter, luminescence, 6 h; activation, % at 18.7 µM; AID 588436; 0.16% of 350,000 active; in the data active = activation mostly above about 9.7%, no sharp cut-off; inconclusive = no clear call, values can overlap the other calls; inactive = mostly below about 3.7%
BoNT F protease – inhibitors of Botulinum neurotoxin F light chain protease; Multiplex microsphere protease cleavage assay, flow cytometry; inhibition, % at 10 µM; 0.22% of 360,000 active; in the data active = inhibition above about 35%, passing the limit was not always enough; inconclusive = no clear call, values can overlap the other calls; note: plate controls were buffer without enzyme for full effect and enzyme alone for no effect
BoNTA LC inh 1 – inhibitors of Botulinum neurotoxin A light chain protease; inhibition, % at 10 µM; 3% of 720 active; shares compounds with BoNT F protease; AID 602139; multiplex microsphere protease assay, flow cytometry; in the data active = inhibition above about 32%
BoNT-F LC CP1 – blocks botulinum neurotoxin F light chain protease; 720 tested, under 10 active; inhibition, % at 10 µM; shares compounds with BoNT F protease; multiplex microsphere protease cleavage assay, flow cytometry; call rule not given here
Anthrax LF CP1 – Bacillus anthracis lethal factor protease inhibition. multiplex microsphere protease cleavage assay, LF. inhibition, % at 10 µM. 720 tested, under 10 active. shares compounds with BoNT F protease; call rule not given here
* = called active by the depositor; i = inactive; ? = inconclusive; · = no result shown. Rows were chosen to be rich in hits. Some 3.5% of all compounds tested hit in one or more screens of this group. Cut-off read from the data, not from the text of the source, unless noted: active = inhibition above about 30%; inconclusive = no clear call, values can overlap the other calls; inactive = below that.

SMILES	BoNT-A LC inh2	Bead autofluor	Anthrax LF inh2	Vc quorum ag	BoNT F protease	BoNTA LC inh 1	BoNT-F LC CP1	Anthrax LF CP1
Cc1ccc(S(=O)(=O)c2cc(C)cc(S(=O)(=O)Nc3ccc(C(=O)O)cc3)c2C)cc1	-2.1	3745	5.6	-4.4	39.4*	0.3	0.6	0.3
Clc1ccc(-c2ncc3ccccn23)cc1	51.0*	5802	22.5	-0.3	2.9	-0.5	-1.4	0.8
COc1ccccc1NC(=O)c1cccnc1	-0.4	3025	-4.7	0.7	-14.4	·	·	·
C=CCOc1c(Br)cc(CNCCCN2CCOCC2)cc1OC	-0.1	2985	45.4*	i	-3.0	-0.1	-5.9	-0.6
c1ccc(CSc2nnc(-c3ccccn3)n2-c2ccccc2)cc1	0.2	3222	1.9	-1.9	-0.1	·	·	·
Clc1ccc(-c2noc(CCCOc3ccccc3)n2)cc1	-0.6	11319	-0.5	-1.0	-6.0	·	·	·
CCCNC(=O)C1(C)CCCN(C(=O)c2ccc(OC(F)F)cc2)C1 (stereo not drawn)	-0.1	3549	-4.7	i	-3.5	·	·	·
Cc1cc(C)nc(SCC(=O)Nc2sc3c(c2C#N)CCC(C)C3)n1 (stereo not drawn)	-1.2	2477	-5.2	i	-25.9	·	·	·
Cc1cc(C)nc(SCc2ccc(Cl)cc2)n1	2.5	3562	31.7*	-0.3	-11.8	0.5	-3.3	2.5
O=C(CNc1cc(S(=O)(=O)N2CCOCC2)ccc1NCC1CCCO1)Nc1cccc(F)c1 (stereo not drawn)	-3.6	?	?	-0.6	-17.9	·	·	·
COc1ccc(N(CC(=O)NC2CCCC2)C(=O)Cn2nnc(-c3ccc(OC)c(OC)c3)n2)c(OC)c1	-2.9	3859	-15.6	i	28.3	·	·	·
CC(C)[C@H](NC(=O)c1cccc(S(=O)(=O)N2CCCC2)c1)c1nc2ccccc2[nH]1	-0.7	2380	-2.7	·	-4.5	·	·	·
COc1cccc(NC(=O)c2oc3ccccc3c2NC(=O)C(C)(C)C)c1	44.2*	6579	-13.9	i	52.9*	-1.2	-3.0	-0.5
CCC12CC3CC(C1)CC(C(=O)NNC(N)=O)(C3)C2	-0.2	5799	-6.8	-7.1	4.2	·	·	·
CC(C)OCCCNC(=O)C1CCN(S(=O)(=O)c2ccc3nc4c(c(C(=O)O)c3c2)CCCCC4)CC1	1.0	5415	0.6	-5.9	1.1	·	·	·
COCCCN(C(=O)c1ccccc1)c1nc(-c2ccc(OC)cc2)cs1	-3.3	3041	-9.7	i	2.1	·	·	·
O=[N+]([O-])c1ccc(-c2cn3c(n2)CCC3)cc1	-4.2	?	3.5	-1.1	36.8*	1.2	-5.4	-3.7
O=C(O)C1(Cc2nc3ccccc3[nH]2)CCCC1	-1.9	2927	1.6	3.1	9.9	·	·	·
Clc1ccccc1-c1ncc2ccccn12	29.0	4716	21.6	i	0.8	1.5	7.6	1.0
CCN(CC)c1ccc2cc(C(=O)NCc3ccc(F)cc3)c(=N)oc2c1	18.0	11232	8.8	-0.3	15.6	·	·	·
S=C(Nc1ccc2nc(-c3ccccn3)c(-c3ccccn3)nc2c1)N1CCCCC1	33.1*	2750	9.1	-0.3	8.0	3.3	-2.6	0.4
CCCCc1ccc(NC(=O)c2cnccn2)cc1	-0.6	4530	-6.0	i	3.0	·	·	·
COc1cccc(/C=C/c2ccncc2)c1OC	1.4	4691	1.2	0.6	30.7	1.4	0.1	3.9
O=C1CNCc2[nH]c3ccccc3c2N1c1ccccc1	33.2*	9946	21.1	i	-7.9	0.4	-9.8	-3.3
COc1ccc(NC(=O)NCC(C)CSc2ccc(C)cc2)c(OC)c1 (stereo not drawn)	-1.6	3713	1.0	i	6.9	·	·	·
SMILES	BoNT-A LC inh2	Bead autofluor	Anthrax LF inh2	Vc quorum ag	BoNT F protease	BoNTA LC inh 1	BoNT-F LC CP1	Anthrax LF CP1
COc1ccc(/C=C/c2onc(C)c2S(=O)(=O)N2CCC(C(=O)N3CCCCCC3)CC2)cc1	0.3	4297	0.4	-2.7	3.3	·	·	·
CC(=O)c1sc(-c2ccccc2)nc1C	0.4	4340	1.3	i	-3.1	·	·	·
COc1ccc(C(=O)NCCn2ccc3ccccc32)cc1OC	14.2	5089	22.9	-1.0	12.3	0.4	0.4	-2.0
O=C(c1ccccc1)c1ccc2ccccc2c1	-0.8	3957	-13.3	i	-3.7	·	·	·
CCOc1cc2nc3c4ccccc4n(C)c3nc2cc1OCC	48.5*	2580	19.6	0.6	7.9	7.5	-0.1	3.1
CCN(CC)C(=O)COc1ccc2oc(-c3ccco3)cc(=O)c2c1	-0.3	2606	-1.3	-0.5	0.1	·	·	·
Cc1nc(CCNC(=O)C2CCC(=O)N(Cc3ccc(Cl)cc3)C2)sc1C (stereo not drawn)	2.3	5157	-3.0	0.0	10.3	·	·	·
COc1ccc2nc(NC(=O)CSC(C)C(=O)Nc3cc(C)on3)sc2c1 (stereo not drawn)	84.8*	4402	?	i	?	0.7	-0.9	1.8
COc1ccc(OC)c(NC(=O)CN(c2ccc(C)cc2)S(=O)(=O)c2c(C)noc2C)c1	1.1	4629	-4.8	i	26.3	·	·	·
CCN(CC)S(=O)(=O)c1ccc(C)c(C(=O)Oc2cccc(-c3cnc4ccccc4n3)c2)c1	5.6	2119	-0.6	-0.3	34.9*	-1.5	-4.6	-6.9
CCn1nc(-c2ccccc2)c2nc3ccccc3nc21	66.9*	3801	42.8*	i	38.0*	22.0	2.4	10.3
CCn1c(=O)n(CC)c2cc(S(N)(=O)=O)c(C)cc21	8.2	7485	7.1	1.0	44.0*	0.6	-3.3	-2.6
COc1cc(OC)cc(C2=Cc3ccc(OC)cc3C(CC(C)=O)N2c2ccc(C#CCCO)cc2)c1 (stereo not drawn)	1.7	5229	-7.4	·	-5.5	·	·	·
CC(C)NC(=O)N(C)C[C@H]1Oc2c(cccc2N(C)C)C(=O)N([C@H](C)CO)C[C@@H]1C	-1.3	4227	-12.3	i	-3.9	·	·	·
COc1ccc(-c2ncc3ccccn23)cc1OC	2.0	2757	-7.8	0.8	-16.4	2.0	0.8	3.0
c1ccc(-c2cn3c(n2)SCC3)cc1	·	·	·	-4.0	·	·	·	·
CCOC(=O)CCCCC(=O)c1[nH]c(=O)[nH]c1Cn1cnc2ccccc21	4.8	5662	-6.2	i	34.3	-0.1	-9.9	-2.8
O=C(O)c1cc(-c2ccccc2)c(N2CCOCC2)s1	84.4*	2262	69.2*	1.9	21.1	0.4	0.2	2.3
COc1cc(NC(=O)CCn2c(=O)[nH]c3ccsc3c2=O)cc(OC)c1	4.3	4712	3.5	i	40.7*	0.1	-3.3	-4.3
O=C(CSC(=S)N1CCCC1)NCC(=O)Nc1ccc(F)c(F)c1	-2.7	?	3.6	-0.2	?	·	·	·
CC(OC(=O)CN1C(=O)c2ccccc2C1=O)C(=O)NC1CCCC1 (stereo not drawn)	1.9	3431	-5.9	1.2	4.5	·	·	·
Cc1cc(=O)n2c(n1)SCOC2	·	·	·	-0.2	·	·	·	·
Cc1cc(C(=O)COC(=O)CNS(=O)(=O)c2ccc3ccccc3c2)c(C)n1-c1ccccc1	-0.5	2087	-2.4	i	-2.9	·	·	·
Cc1ccc(C)c(Nc2nc(-c3ccncc3)nc3ccccc23)c1	0.4	3520	-2.4	i	41.6*	-1.8	-0.4	-2.7
CCc1ccc(OCCCC(=O)Nc2ccc(N3CCCCC3)cc2)cc1	-4.2	5583	-6.7	-2.9	39.7*	-1.9	3.7	-4.1
